Screening results from PubChem BioAssay.
Compounds with a hit are over-represented: about 4.6% of the library has one in this group of screens.
TRHR enhancer: qHTS for Small Molecule Agonists and Allosteric Enhancers of Human TRH Receptor: Primary Screen for Enhancers | Thyrotropin-releasing hormone receptor (Homo sapiens), P34981 | TRHR cells, fluo-8 calcium fluorescence, EC20 TRH enhancement | enhancement, % at 2 µM | actives 0.66% (n = 360,000); in the data active means enhancement above about 30%
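Enhancer read-out: after compound pinning and an initial kinetic agonist-mode read, an EC20 of TRH (10 nM final) was injected and fluo-8 calcium signal (Ex 480/Em 530) followed at 1 s/cycle for 100 cycles in TRHR-expressing cells.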
D1 ag: Allosteric Agonists of the Human D1 Dopamine Receptor: qHTS | D(1A) dopamine receptor (Homo sapiens), P21728 | HEK293 T-REx D1 cells, calcium flux, agonist mode | activation, % at 2 µM | actives 1% (n = 360,000)
Target sequence (P21728 whole entry, looked up): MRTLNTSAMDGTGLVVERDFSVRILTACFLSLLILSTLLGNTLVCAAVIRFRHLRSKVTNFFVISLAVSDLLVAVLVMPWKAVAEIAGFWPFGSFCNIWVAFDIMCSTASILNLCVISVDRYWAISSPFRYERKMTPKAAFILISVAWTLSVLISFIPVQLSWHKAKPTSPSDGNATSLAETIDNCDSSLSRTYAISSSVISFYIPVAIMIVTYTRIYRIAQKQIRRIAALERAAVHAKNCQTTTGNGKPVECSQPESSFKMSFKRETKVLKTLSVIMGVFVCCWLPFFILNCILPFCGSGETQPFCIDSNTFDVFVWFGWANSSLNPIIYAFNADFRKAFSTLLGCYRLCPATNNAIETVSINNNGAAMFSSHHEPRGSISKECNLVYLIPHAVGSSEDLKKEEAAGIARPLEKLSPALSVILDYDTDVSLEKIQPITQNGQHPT
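Inducible HEK293 T-REx D1 cells, force-coupled to calcium signalling, were plated at 4000 cells/well with tetracycline and held overnight at 30 C. After no-wash calcium dye loading, compound-evoked calcium rise over 180 s flagged agonists.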
TRHR ag: qHTS for Small Molecule Agonists and Allosteric Enhancers of Human TRH Receptor: Primary Screen for Agonists. TRHR cells, calcium flux fluo-8, FDSS agonist mode. activation, % at 2 µM. Thyrotropin-releasing hormone receptor (Homo sapiens), P34981. actives 0.18% (n = 360,000)
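TRHR-expressing cells loaded with fluo-8 calcium dye; 23 nL library compound pin-transferred, kinetic FDSS fluorescence (Ex 480/Em 530) recorded about 180 s for agonist-induced calcium release, before a 10 nM TRH EC20 addition for potentiator mode.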
D1 PAM: Potentiators of Human D1 Dopamine Receptor: qHTS. potentiation, % at 10 µM. HEK293 TREx D1 cells, calcium flux, dopamine EC20 potentiation. D(1A) dopamine receptor (Homo sapiens), P21728. actives 0.036% (n = 360,000); in the data active means potentiation above about 30%
D1 antag: Antagonist of Human D 1 Dopamine Receptor: qHTS; HEK293 TREx D1 cells, calcium flux, dopamine EC80; active compounds read low; activity change, negative = inhibition, % at 10 µM; actives 3.2% (n = 360,000); AID 504652, 2011; in the data active means activity change below about -30%
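Kinetic fluorescence of a calcium dye serves as the read-out. D1-expressing Hek293 Trex cells, induced overnight at 30 C, are exposed to compound for 180 s before an EC80 dopamine addition, then read 180 s further.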
Hits are given with their value; . = inactive; / = not tested or not shown; ! = not active in a repeat. Unless noted, no stated cut-off is given here; in the data, active means activation above about 30%; inactive means the rest.

SMILES	TRHR enhancer	D1 ag	TRHR ag	D1 PAM	D1 antag
COc1ccc(OC)c(NC(=O)CCc2c(C)nc3c(c(C)nn3C(C)(C)C)c2C)c1	.	.	.	.	-41.6
Cc1onc(-c2ccccc2Cl)c1C(=O)Nc1ccc(N2CCOCC2)cc1	.	.	.	.	-46
CC(=O)N(CCCNC(=O)c1ccccc1)C(=O)c1ccccc1	.	.	.	.	.
Cc1cccc(Nc2nc(C#N)nc(NC3CCCC3)n2)c1	.	.	.	.	.
O=C(NCc1ccco1)c1ccc2c(c1)N(Cc1ccccc1F)C(=O)c1ccccc1S2(=O)=O	.	.	.	.	.
Cc1noc(C)c1COC(=O)c1ccccc1Sc1ccccc1C#N	.	.	.	.	-38
Cc1cc(=O)[nH]c(N/N=C/C2=C(N3CCOCC3)C(=C\c3ccc(Cl)cc3)/CC2)n1	.	.	.	.	.
CC(C(=O)N1CCOCC1)(c1ccccc1)c1ccccc1	.	.	.	.	-34
CCCc1cc(=O)[nH]c2nnc(SCC(=O)N3CC(C)OC(C)C3)n12 (configuration not stated)	.	.	.	.	-64.6
COc1ccc(-c2noc(N3CCC(C(=O)Nc4ccc(F)cc4F)CC3)n2)cc1	.	.	.	.	.
CCn1cc2nc(SCc3cccc(C(F)(F)F)c3)n(Cc3ccc(Cl)cc3)c(=O)c2n1	.	.	.	.	.
COc1ccc(C(=O)NCC(=O)OCc2cc(=O)n3nc(C4CCCCC4)sc3n2)cc1	.	.	.	.	.
CS(=O)(=O)N1CCc2cc(C(=O)NC3CC3)ccc21	.	.	.	.	-37.3
COc1ccc(F)cc1COc1nc(C)nc2ccccc12	.	.	.	.	.
Cc1[nH]c(C)c(S(=O)(=O)N2CCN(c3ccccc3)CC2)c1C(=O)N1CCCCC1	.	.	.	.	.
N#C/C(=C\c1ccc(OCC(N)=O)cc1)C(=O)NC1CC1	.	.	.	.	-36
CN(C)/C=C(/C(=O)c1ccc(Cl)cc1)n1cncn1	.	.	.	.	-33
COc1ccc(C(=O)COC(=O)C(C(C)C)N2C(=O)C3C4C=CC(C4)C3C2=O)cc1 (configuration not stated)	.	.	.	.	-59
CCOC(=O)N1CCN(c2cc(C)c(C(C)=O)cc2F)CC1	.	.	.	.	-42
COc1ccc(OCC(O)CNC(C)c2ccccc2)cc1 (configuration not stated)	.	.	.	.	.
Cc1cccc(NC(=O)c2sc3nc4c(cc3c2N)CN(Cc2ccccc2)CC4)c1	.	.	.	.	.
CC1CN(C(=O)Nc2ccc3snnc3c2)c2ccccc21 (configuration not stated)	.	.	.	.	-63
Cc1ccccc1OCCC(=O)OCC(=O)Nc1c(F)cccc1F	.	.	.	.	.
O=C(CCc1nc(-c2ccccc2)no1)Nc1cc(C(F)(F)F)ccc1Cl	.	61	.	.	.
O=C(Nc1ccccc1C(=O)NCCN1CCOCC1)c1ccc(Cl)cc1Cl	.	.	.	.	-30.8
SMILES	TRHR enhancer	D1 ag	TRHR ag	D1 PAM	D1 antag
CCc1ccc(N/C(SC)=C(/C#N)C(N)=O)cc1	.	.	.	.	.
CCN(CC(=O)NCc1ccc(F)cc1)Cc1nc2ccccc2c(=O)[nH]1	.	.	.	.	.
O=C(c1ccco1)N1CCN(CCOCCOc2cccc3ccccc23)CC1	.	.	.	.	-53
Cc1nc(C)c(-c2ccc(SCC(=O)Nc3ccc(Br)cc3)nn2)s1	.	.	.	.	.
O=C(Nc1cccc(S(=O)(=O)N2CCCCC2)c1)c1ccccc1NS(=O)(=O)c1ccc(F)cc1	.	41	.	.	-52
CCOC(=O)C(NC(=O)c1cccc(Cl)c1)(OCc1ccc(F)cc1)C(F)(F)F (configuration not stated)	.	.	.	.	-35
CC(C)CN1C(=O)c2ccc(NC(=O)c3ccco3)cc2C1=O	.	.	.	.	.
COc1ccc(-c2cc(C(F)(F)F)n3nc(C(=O)Nc4cccc(Cl)c4C)cc3n2)cc1	38.7	.	.	.	.
CCOC(=O)c1c(C)oc2nc(C)nc(NCCCN3CCN(c4ccccc4)CC3)c12	.	.	.	.	.
Cc1nc(Nc2ccccc2)sc1C(=O)Nc1ccccc1	.	.	.	.	.
COc1ccc(N2CC(NC(=O)c3cc4ccccc4o3)CC2=O)cc1OC (configuration not stated)	.	.	.	.	/
COc1ccc(-c2cc(-c3ccc(O)cc3)nc(N)c2C#N)cc1	.	.	.	.	.
O=C(COC(=O)c1ccncc1)NC(=O)C1CCCCC1	.	.	.	.	-36
CCn1c(=O)cc(N2CCC3(CC2)OCCO3)[nH]c1=O	.	.	.	.	-60.2
CCCOc1cccc(C2c3c(-c4ccccc4O)n[nH]c3C(=O)N2Cc2ccco2)c1 (configuration not stated)	.	.	.	.	.
Cc1ccc(C2=NS(=O)(=O)N(C)C(C(=O)NCc3cccs3)=C2)cc1	.	.	.	.	.
CC(C)(C)CC(=O)Nc1nnc(SCC(=O)Nc2ccccc2F)s1	.	.	.	.	-40
CC1CCC(NC(=O)CCc2cn(Cc3ccc(F)cc3)c3ccccc23)CC1 (configuration not stated)	.	.	.	.	.
CCCCN(C(=S)NC(=O)c1ccccc1)c1c(N)n(Cc2ccccc2)c(=O)[nH]c1=O	.	.	.	.	.
COc1ccc(NC(=O)Nc2c(C)n(C)n(-c3ccccc3)c2=O)cc1	.	.	.	.	.
Cc1ccc(NC(=O)Cn2cc(S(=O)(=O)N3CCC(C)CC3)c3ccccc3c2=O)c(Br)c1	.	.	.	.	.
O=C(CCCn1c(=O)c2cccn2c2ccccc21)NCCc1ccc(Cl)cc1	.	.	.	.	.
C=C(C)c1cccc(C(C)(C)NC(=O)N2CCC(C)CC2)c1	.	.	.	.	-43
COc1cc(S(=O)(=O)N2CCCN(C)CC2)ccc1NC(C)=O	30	.	.	.	.
Cc1cccc(Cn2c(C)nc3ccc([N+](=O)[O-])cc3c2=O)c1	.	.	.	.	-33.4
O=C(C[n+]1ccc(C(=O)c2ccccc2)cc1)Nc1ccc(C(F)(F)F)cc1	.	.	.	.	-43
Fc1ccc(CNc2cc(-c3ccccc3)nc3nncn23)cc1	.	.	.	.	.
